Assay results from PubChem BioAssay (NCATS).
Records with an inconclusive call do not appear. Where a call stands in place of a potency, no number is given. Unmarked numbers belong to inactive results. Active and inactive are the calls of the source. The call rests on the fitted dose curve; in most records, active means well fitted cell-killing curve with a large enough effect; inconclusive means small, poorly fitted or top-dose-only effect, or effect the other way; inactive means flat fitted curve, though single readings scatter.

Legend:
Experiment in all cases: Primary qHTS to identify gynecologic anti-cancer compounds using libraries of approved drugs and bioactive compounds (AID 1345084); further: nearly all actives have a fitted effect of over 55% in size
C33A = settings: Gynecologic cancer cell panel viability, ATPlite luminescence, 48 h; series mostly up to 57.5 µM
Summary of the method: (§1)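 Measured: luminescence after ATPlite addition (15 min, RT). Exposure: 48 h, 37 C, 5% CO2.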

CAOV3 = settings: Gynecologic cancer cell panel viability, ATPlite luminescence, 48 h; series mostly up to 57.5 µM
Summary of the method: as §1

CASKI = settings: Gynecologic cancer cell panel viability, ATPlite luminescence, 48 h; series mostly up to 57.5 µM
Summary of the method: as §1

Es-2 = settings: Gynecologic cancer cell panel viability, ATPlite luminescence, 48 h; series mostly up to 57.5 µM
Summary of the method: as §1

HeLa = settings: Gynecologic cancer cell panel viability, ATPlite luminescence, 48 h; series mostly up to 57.5 µM
Summary of the method: as §1

Hek293T = settings: Gynecologic cancer cell panel viability, ATPlite luminescence, 48 h, control line for the selectivity index; series mostly up to 57.5 µM
Summary of the method: as §1

JEG-3 = settings: Gynecologic cancer cell panel viability, ATPlite luminescence, 48 h; series mostly up to 57.5 µM
Summary of the method: as §1

OV90 = settings: Gynecologic cancer cell panel viability, ATPlite luminescence, 48 h; series mostly up to 57.5 µM
Summary of the method: as §1

PA-1 = settings: Gynecologic cancer cell panel viability, ATPlite luminescence, 48 h; series mostly up to 57.5 µM
Summary of the method: as §1

SKOV3 = settings: Gynecologic cancer cell panel viability, ATPlite luminescence, 48 h; series mostly up to 57.5 µM
Summary of the method: as §1

Tov-21-G = settings: Gynecologic cancer cell panel viability, ATPlite luminescence, 48 h; series mostly up to 57.5 µM
Summary of the method: as §1

Tov112D = settings: Gynecologic cancer cell panel viability, ATPlite luminescence, 48 h; series mostly up to 57.5 µM
Summary of the method: as §1
Potency means the concentration at half of the fitted maximal effect.

Row | SMILES | Potency (C33A) | Potency (CAOV3) | outcome (CASKI) | Potency (Es-2) | Potency (HeLa) | Potency (Hek293T) | Potency (JEG-3) | Potency (OV90) | Potency (PA-1) | Potency (SKOV3) | Potency (Tov-21-G) | Potency (Tov112D)
1 | COc1cc(O)cc2c1C(=O)OC(C)CCCCCCC2 (stereo not given) | inactive | inactive | inactive | inactive | inactive | inactive | inactive | inactive | inactive | inactive | inactive | inactive
2 | CC(=O)O[C@H]1[C@H](OC(=O)C(C)C)[C@]2(C)OC3(CC[C@]2(C)[C@H]2CCC[C@]4(CO4)[C@]12C)COC(=O)C3 (stereo not given in full) | inactive | inactive | inactive | inactive | inactive | inactive | inactive | inactive | inactive | inactive | inactive | inactive
3 | CC1=CC(=O)CC(C)(C)C1CCC(C)O[C@@H]1O[C@H](CO)[C@@H](O)[C@H](O)[C@H]1O (stereo not given in full) | inactive | inactive | inactive | inactive | inactive | inactive | inactive | inactive | inactive | inactive | inactive | inactive
4 | COC(=O)C1=COC(O[C@@H]2O[C@H](CO)[C@@H](O)[C@H](O)[C@H]2O)[C@@H]2[C@@](C)(O)[C@@H](OC(=O)/C=C/c3ccccc3)C[C@]12O (stereo not given in full) | inactive | inactive | inactive | inactive | inactive | inactive | inactive | inactive | inactive | inactive | inactive | inactive
5 | CC(C)C[C@H](NC(=O)[C@@H]1O[C@H]1C(=O)O)C(=O)NCCCCN=C(N)N | inactive | inactive | inactive | inactive | inactive | inactive | inactive | 28.2 µM (active) | inactive | inactive | inactive | inactive
6 | N#Cc1cc(-c2n[nH]c(-c3ccncc3)n2)ccn1 | inactive | inactive | inactive | inactive | inactive | inactive | inactive | inactive | inactive | inactive | inactive | inactive
7 | CCCO[C@@H]1O[C@H](CO)[C@@H](O)[C@H](O)[C@H]1O[C@@H]1OC[C@@H](O)[C@H](O)[C@H]1O | inactive | inactive | inactive | inactive | inactive | inactive | inactive | inactive | inactive | inactive | inactive | inactive
8 | CC12CC34CC(O)C5C(CO)(CO)CC(=O)CC5(C)C3CC1C2C4 (stereo not given) | inactive | inactive | inactive | inactive | inactive | inactive | inactive | inactive | inactive | inactive | inactive | inactive
9 | COc1cc(O)cc(O[C@@H]2O[C@H](CO)[C@@H](O[C@@H]3OC[C@](O)(CO)[C@H]3O)[C@H](O)[C@H]2O)c1OC | inactive | inactive | inactive | inactive | inactive | inactive | inactive | inactive | inactive | inactive | inactive | inactive
10 | CCOC(=O)C(CCc1ccccc1)NC(C)C(=O)N1Cc2ccccc2CC1C(=O)O (stereo not given) | inactive | inactive | inactive | inactive | inactive | inactive | inactive | inactive | inactive | inactive | inactive | inactive
11 | C[C@@H]1O[C@@H](O[C@H]2[C@@H]3C=CO[C@@H](O[C@@H]4O[C@H](CO)[C@@H](O)[C@H](O)[C@H]4O)[C@@H]3[C@@]3(CO)O[C@@H]23)[C@H](O)[C@H](O)[C@H]1OC(=O)/C=C/c1ccc(O)cc1 | inactive | inactive | inactive | inactive | inactive | inactive | inactive | inactive | inactive | inactive | inactive | inactive
12 | N[C@@H](CCNCc1ccc(Cl)cc1)C(=O)N1CCCCC1 | inactive | inactive | inactive | inactive | inactive | inactive | inactive | inactive | inactive | inactive | inactive | inactive
13 | CC(=O)OC/C(=C/C(=O)O)CC[C@@H]1C(CO)=CC[C@@H]2C(C)(C)CCC[C@@]12C | inactive | inactive | inactive | inactive | inactive | inactive | inactive | inactive | inactive | inactive | inactive | inactive
14 | CCc1cccc2c3c([nH]c12)[C@@](CC)(CC(=O)O)OCC3 | inactive | inactive | inactive | inactive | inactive | inactive | inactive | inactive | inactive | inactive | inactive | inactive
15 | NC1=NC2(c3cc(NC(=O)c4ccc(F)cn4)ccc3F)COCC2CS1 (stereo not given) | inactive | inactive | inactive | inactive | inactive | inactive | inactive | inactive | inactive | inactive | inactive | inactive
